This is a sample that favours compounds with a hit; in the whole collection about 1.6% have one here.
MOR-DOR inv ag: mu-delta opioid heterodimer inverse agonism | actives 0.21% (n = 340,000) | inhibition, % at 9.3 µM | cell-based MOR-DOR heterodimer luminescence | AID 504357; in the data active means inhibition above about 22%, passing the limit was not always enough;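 further: 0% = cells with DMSO and 100% = wells without cells with DMSO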
HTR5A ag: activates human HTR5A in OPRM1-OPRD1 agonist counter-screen | P47898 | HTR5A agonist assay, luminescence, cell-based | activation, % at 9.3 µM | actives 0.61% (n = 340,000); in the data active means activation mostly above about 9.5%, no sharp cut-off; inactive means mostly below about 7.6%;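 further: 0% = cells with vehicle only and 100% = reference agonist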
Target sequence (P47898 whole entry, looked up): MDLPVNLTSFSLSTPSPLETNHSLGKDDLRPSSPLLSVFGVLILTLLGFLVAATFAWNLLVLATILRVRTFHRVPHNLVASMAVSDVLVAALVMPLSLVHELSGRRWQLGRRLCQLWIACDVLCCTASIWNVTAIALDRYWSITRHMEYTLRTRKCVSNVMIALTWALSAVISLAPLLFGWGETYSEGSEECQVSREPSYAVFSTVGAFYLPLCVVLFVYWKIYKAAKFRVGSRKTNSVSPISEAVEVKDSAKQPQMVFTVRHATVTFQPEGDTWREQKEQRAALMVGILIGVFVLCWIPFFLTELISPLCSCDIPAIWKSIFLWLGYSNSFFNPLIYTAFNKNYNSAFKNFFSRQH
HTR2A ag: agonists of mouse serotonin 5-HT2A receptor (HTR2A); P35363; actives 0.66% (n = 360,000); CHO-K1 mHTR2A beta-arrestin complementation, luminescence; percent of 30 µM serotonin response; activation, % at 7.6 µM;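 active means activation above a run cutoff, the mean activation of all tested compounds plus 3 SD, cut at about 14% in these data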;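 further: 0% = plate median of compound wells and 100% = 30 µM serotonin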
HTR5A inv ctr: counter-screen for OPRM1-OPRD1 inverse agonists: human HTR5A inverse agonism; P47898; HTR5A cell line, luminescence; inhibition, % at 9.3 µM; actives 0.083% (n = 340,000); AID 504634; in the data active means inhibition mostly above about 23%, no sharp cut-off; inactive means mostly below about 18%;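 further: 0% = cells with DMSO and 100% = no-cell wells with DMSO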
OPRM1-OPRD1 ag: agonists of human mu-delta opioid receptor heterodimerization; P35372+P41143; cells, OPRM1-OPRD1 heterodimerization, luminescence; activation, % at 9.3 µM; actives 0.3% (n = 340,000); AID 504326; in the data active means activation above about 18%;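 further: 0% = vehicle-treated cells and 100% = reference agonist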
MOR-DOR inv conf: OPRM1-OPRD1 heterodimer inverse agonism, confirmation; shares compounds with MOR-DOR inv ag; cells expressing OPRM1/OPRD1 heterodimer, luminescence; inhibition, % at 9.3 µM; actives 20% (n = 580); AID 504900; in the data active means inhibition above about 32%;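 further: 0% = cells with DMSO and 100% = wells lacking cells with DMSO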
HTR5A inv ctr2: HTR5A inverse agonism, opioid heterodimer counter-screen; shares compounds with MOR-DOR inv ag; HTR5A-expressing cells, luminescence; AID 504914; inhibition, % at 9.3 µM; 580 tested, under 10 active; call rule not given here;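 further: 0% = cells with DMSO and 100% = no-cell wells with DMSO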
* marks the source's active call; other numbers are inactive results.

How did Cc1ccc2nc(-c3cccc(S(=O)(=O)N4CC(C)OC(C)C4)c3)cn2c1 (stereo not drawn) do in these assays?
MOR-DOR inv ag: -4; HTR5A ag: 0; HTR2A ag: 2; HTR5A inv ctr: -11; OPRM1-OPRD1 ag: 1

How did O=C(CN1C(=O)C(=O)c2ccccc21)NCCc1ccccc1 do in these assays?
MOR-DOR inv ag: 56*; HTR5A ag: -9; HTR2A ag: -1; HTR5A inv ctr: 25; OPRM1-OPRD1 ag: -11; MOR-DOR inv conf: 9; HTR5A inv ctr2: 11

Results for CCCCNC(=O)C1CCN(S(=O)(=O)N2CCOCC2)CC1 ?
MOR-DOR inv ag: 0; HTR5A ag: 9; HTR2A ag: 0; HTR5A inv ctr: 24; OPRM1-OPRD1 ag: 0

How did COc1cc(C(=O)C(=O)c2ccc(O)c(OC)c2)ccc1O do in these assays?
MOR-DOR inv ag: 10; HTR5A ag: 0; HTR2A ag: 7; HTR5A inv ctr: -1; OPRM1-OPRD1 ag: -2

How did Cc1nn(CCC(=O)NNC(=S)NCC(C)C)c(C)c1Br do in these assays?
MOR-DOR inv ag: 75*; HTR5A ag: -11; HTR2A ag: -26; HTR5A inv ctr: 37; OPRM1-OPRD1 ag: -15; MOR-DOR inv conf: -33; HTR5A inv ctr2: -10

Results for NC(=O)c1c(NC(=O)CN2C(=O)NC(Cc3ccccc3)C2=O)sc2c1CCC2 (stereo not drawn) ?
MOR-DOR inv ag: 9; HTR5A ag: 2; HTR2A ag: 4; HTR5A inv ctr: -7; OPRM1-OPRD1 ag: -2

Results for N#CC1(Nc2cccc(Br)c2)C(=O)Nc2ccccc21 (stereo not drawn) ?
MOR-DOR inv ag: 50*; HTR5A ag: -9; HTR2A ag: -2; HTR5A inv ctr: -13; OPRM1-OPRD1 ag: -9; MOR-DOR inv conf: -1; HTR5A inv ctr2: 4

Results for CCn1c2ccccc2c2nc3ccccc3nc21 ?
MOR-DOR inv ag: -8; HTR5A ag: -3; HTR2A ag: 4; HTR5A inv ctr: 16; OPRM1-OPRD1 ag: 2

Results for COc1ccc(C2=Nn3c(nnc3-c3ccccc3F)SC2)cc1OCC1CC1 ?
MOR-DOR inv ag: 8; HTR5A ag: 2; HTR2A ag: -1; HTR5A inv ctr: -24; OPRM1-OPRD1 ag: -1

How did O=C(Cn1cc(C(=O)C(F)(F)F)c2ccccc21)N1CCOCC1 do in these assays?
MOR-DOR inv ag: 9; HTR5A ag: 2; HTR2A ag: 2; HTR5A inv ctr: 4; OPRM1-OPRD1 ag: -1

How did CC(=NNC(=O)c1ccncc1)c1ccc(Cl)cc1Cl do in these assays?
MOR-DOR inv ag: 4; HTR5A ag: -1; HTR2A ag: -2; HTR5A inv ctr: 2; OPRM1-OPRD1 ag: -1

What do the screens show for `O=C1C(Cl)=C(N2CCC(C(=O)O)CC2)C(=O)c2ccccc21`?
MOR-DOR inv ag: -22; HTR5A ag: -1; HTR2A ag: -3; HTR5A inv ctr: 0; OPRM1-OPRD1 ag: 4

What do the screens show for `O=C(Cc1ccccc1)NNc1ccc2ccccc2c1`?
MOR-DOR inv ag: 33*; HTR5A ag: 1; HTR2A ag: 5; HTR5A inv ctr: 16; OPRM1-OPRD1 ag: -6; MOR-DOR inv conf: -29; HTR5A inv ctr2: 2

Results for Cc1noc(C)c1S(=O)(=O)Nc1ccc2c(c1)C(=O)N([C@H](C)CO)C[C@H](C)[C@H](CN(C)C(=O)NC(C)C)OCCCC[C@@H](C)O2 ?
HTR2A ag: -3

What do the screens show for `CCc1cccc2c1NC(=O)C2=O`?
MOR-DOR inv ag: 61*; HTR5A ag: -3; HTR2A ag: 4; HTR5A inv ctr: 14; OPRM1-OPRD1 ag: -12; MOR-DOR inv conf: inactive; HTR5A inv ctr2: -1

Results for Cc1ccc(S(=O)(=O)Nc2cccc3cccnc23)cc1 ?
MOR-DOR inv ag: 44*; HTR5A ag: -6; HTR2A ag: -8; HTR5A inv ctr: 11; OPRM1-OPRD1 ag: -7; MOR-DOR inv conf: 11; HTR5A inv ctr2: 5

Results for Cn1c(NNC(=O)c2cccc3ccccc23)cc(=O)n(C)c1=O ?
MOR-DOR inv ag: 23*; HTR5A ag: 8; HTR2A ag: 4; HTR5A inv ctr: -8; OPRM1-OPRD1 ag: -4; MOR-DOR inv conf: -36; HTR5A inv ctr2: 4

How did O=C(NCc1ccccn1)c1ccccc1OCc1ccc(F)cc1 do in these assays?
MOR-DOR inv ag: 17; HTR5A ag: 0; HTR2A ag: -4; HTR5A inv ctr: -1; OPRM1-OPRD1 ag: -3

What do the screens show for `O=C1C(NS(=O)(=O)c2cccs2)=C(N2CCOCC2)C(=O)c2ccccc21`?
MOR-DOR inv ag: 41*; HTR5A ag: -1; HTR2A ag: -5; HTR5A inv ctr: 39; OPRM1-OPRD1 ag: -8; MOR-DOR inv conf: 6; HTR5A inv ctr2: 7

How did CCO[C@@H]1OC(C(=O)N2CCCCCCC2)=C[C@H](c2ccc(C(F)(F)F)cc2)[C@H]1CCCO do in these assays?
MOR-DOR inv ag: -19; HTR5A ag: 0; HTR2A ag: -6; HTR5A inv ctr: 1; OPRM1-OPRD1 ag: 3

How did COc1ccc(CN2C3CCC2CC(NC(=O)c2cc(OC)c(OC)c(OC)c2)C3)cc1 (stereo not drawn) do in these assays?
MOR-DOR inv ag: 19; HTR5A ag: 4; HTR2A ag: 4; HTR5A inv ctr: -16; OPRM1-OPRD1 ag: -4

Results for O=C(c1cccs1)N1CCCC(c2nc3c(nnn3Cc3c(Cl)cccc3Cl)c(=O)[nH]2)C1 (stereo not drawn) ?
MOR-DOR inv ag: 5; HTR5A ag: -1; HTR2A ag: 3; HTR5A inv ctr: 3; OPRM1-OPRD1 ag: -1

How did CN(C)c1nc(=NCc2cccs2)ss1 do in these assays?
MOR-DOR inv ag: 59*; HTR5A ag: -1; HTR2A ag: -20; HTR5A inv ctr: 2; OPRM1-OPRD1 ag: -12; MOR-DOR inv conf: 30; HTR5A inv ctr2: 20

How did Cc1cc2nc(NC(=O)C3(C)CCN(C)C3)[nH]c2cc1C (stereo not drawn) do in these assays?
HTR2A ag: -2

How did O=C(NCc1ccc2c(c1)OCO2)c1cc(-c2ccccn2)nc2ccccc12 do in these assays?
MOR-DOR inv ag: 4; HTR5A ag: -4; HTR2A ag: -5; HTR5A inv ctr: 10; OPRM1-OPRD1 ag: -1

How did N#CC(C#N)=C1C=CC=CN1/C(=C\c1ccco1)C(=O)c1ccc(Cl)cc1 do in these assays?
MOR-DOR inv ag: 34*; HTR5A ag: -6; HTR2A ag: -2; HTR5A inv ctr: 25; OPRM1-OPRD1 ag: -6; MOR-DOR inv conf: -360; HTR5A inv ctr2: -11

Results for CC(C)(C)c1nnc(NC(=S)Nc2ccccc2)s1 ?
MOR-DOR inv ag: 38*; HTR5A ag: -4; HTR2A ag: -6; HTR5A inv ctr: 11; OPRM1-OPRD1 ag: -7; MOR-DOR inv conf: -17; HTR5A inv ctr2: 6
